A selection: hits, their analogues and other compounds. The true share with any hit is near 2%.
CHT PAM: allosteric activators of human choline transporter CHT. Q9GZV3. 310,000 tested, 0.49% active. B-score at 10 µM. CHT-expressing cells, membrane potential dye, choline EC20; stronger effect = higher value; LV-AA mutant CHT in HEK293 cells. AID 488977;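 active means initial fluorescence not abnormally high and integrated response B-score, plate-corrected, over 3 SD above library mean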
CHT inh: inhibits the human high affinity choline transporter; Q9GZV3; CHT-expressing cells, membrane potential dye, choline response; stronger effect = lower value; B-score at 10 µM; 310,000 tested, 0.86% active;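 active means B-score over 3 SD under the library average, and starting fluorescence ratio not unusually high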;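 further: choline stimulus applied at its EC90 after an EC20 pre-addition; B-score computed on integrated fluorescence ratio after choline addition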
TAG inh: reduces triacylglycerol accumulation in H9c2 cells; 230,000 tested, 0.66% active; Nile Red lipid (TAG) fluorescence; cells loaded with 200 µM oleic acid; inhibition, % at 12.5 µM; AID 651582;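 active means pattern-corrected inhibition of lipid staining of at least 50% with the nuclear-stain viability signal not falling by more than 50%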
Kir21 block: blocks the mouse Kir2.1 inward-rectifier potassium channel | P35561 | HEK293-Kir2.1, FluxOR thallium flux fluorescence; stronger effect = lower value | B-score at 10 µM | 310,000 tested, 0.85% active;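 active means fluorescence ratio B-score at or below minus 3 SD of library scores, with starting-brightness B-score within 2 SD, cut at about -4.2 in these data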;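 further: channel flux triggered by added potassium and thallium sulfate stimulus; B-score of peak minus minimum fluorescence over baseline after thallium stimulus; more negative B-score means stronger Kir2.1 block with less thallium influx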
Target sequence (P35561 whole entry, looked up): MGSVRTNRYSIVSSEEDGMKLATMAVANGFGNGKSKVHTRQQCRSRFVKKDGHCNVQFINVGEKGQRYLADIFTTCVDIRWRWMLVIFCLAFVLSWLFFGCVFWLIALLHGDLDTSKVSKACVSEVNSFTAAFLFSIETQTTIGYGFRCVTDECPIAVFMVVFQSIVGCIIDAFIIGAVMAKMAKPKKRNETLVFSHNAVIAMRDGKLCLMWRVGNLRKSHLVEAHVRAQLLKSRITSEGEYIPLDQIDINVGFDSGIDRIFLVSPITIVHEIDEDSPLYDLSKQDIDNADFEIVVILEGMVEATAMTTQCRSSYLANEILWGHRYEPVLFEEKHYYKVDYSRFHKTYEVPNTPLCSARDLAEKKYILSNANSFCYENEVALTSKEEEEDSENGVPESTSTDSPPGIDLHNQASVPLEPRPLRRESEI
Each line names hits and unclear results; the compound was inactive in the other large screens.

Cc1cc(N2CCN(C)CC2)nc2ccc(NC(=S)NCCCN3CCc4ccccc4C3)cc12	none
O=C(Nc1ccc(S(=O)(=O)Nc2ccccn2)cc1)c1cccc(Cl)c1	none (no result: TAG inh)
OC(C#CCCN1CCCCC1)(c1ccccc1)c1ccccc1	none
COc1ccccc1OCC(=O)NC1CCCc2ccccc21 (stereo unspecified)	Kir21 block -4.9 (no result: TAG inh)
Oc1ccccc1CN1CCN(C(O)(c2ccccc2)c2ccccc2)CC1	Kir21 block -7.3 (no result: TAG inh)
O=C(NCCc1ccc(F)cc1)c1ccc(S(=O)(=O)N2CCCC2)cc1	none (no result: CHT PAM, CHT inh, Kir21 block)
O=C1C2C3C=CC(C4CC34)C2C(=O)N1/N=C/c1c[nH]c2ccccc12 (stereo unspecified)	none
CN(C)C(=O)CSc1nnc(-c2ccncc2)n1Cc1ccco1	none
Cc1ccc(S(=O)(=O)NCCc2nc3ccccc3[nH]2)cc1	none (no result: TAG inh)
CN1CCN(CCOC2Cc3ccccc3Sc3ccc(Cl)cc32)CC1 (stereo unspecified)	Kir21 block -10 (no result: TAG inh)
CC(=O)Nc1cc2c3c(cccc3c1)-c1ccccc1-2	none (no result: CHT PAM, CHT inh, Kir21 block)
CCNC(=O)CON=C1c2ccccc2-c2ccccc21	none
Fc1ccc(-n2c(Cc3cccs3)n[nH]c2=S)cc1Cl	Kir21 block -4.2
Cc1nn(S(=O)(=O)c2ccc(Cl)cc2)c(C)c1Sc1ccc([N+](=O)[O-])cc1	none (no result: TAG inh)
COc1ccc(CNCCc2ccc(Cl)cc2)cc1OCc1ccccc1	Kir21 block -6.4
Fc1ccc(Cn2cccc2C2=NC(c3ccccc3)CO2)cc1 (stereo unspecified)	Kir21 block -5.9
OCCN1CCN(C2Cc3cc(Cl)ccc3Sc3ccc(Cl)cc32)CC1 (stereo unspecified) (tested in a mixture with another compound)	none
O=C(O)C(c1ccccc1)N1C(=O)/C(=C/c2cccs2)SC1=S (stereo unspecified)	none
Cc1cc(C(=O)Nc2ccccc2C(=O)O)oc1C	none
Cc1cccc(S(=O)(=O)N2CCCc3ccccc32)c1	Kir21 block -6.4 (no result: TAG inh)
COc1cc(NC(=O)CCS(=O)(=O)c2ccc3c(c2)oc(=O)n3C)cc(OC)c1OC	none (no result: TAG inh)
CCN(C(=O)c1ccc2c(c1)OCO2)C12CC3CC(CC(C3)C1)C2	none (no result: CHT PAM, CHT inh, Kir21 block)
COc1cc(/C=N/NC(=O)CC2(C)OCCCO2)ccc1OCc1ccccc1	none (no result: TAG inh)
CC(C)n1ncc2c(C(=O)N3CCN(S(=O)(=O)c4cccc(F)c4)CC3)cc(C3CC3)nc21	none (no result: CHT PAM, CHT inh, Kir21 block)
COc1ccc(CCNC/C=C/c2ccccc2)cc1	Kir21 block -8.4 (no result: TAG inh)
CC(=O)N1c2ccc(N=Cc3cc(Br)cc(Br)c3O)cc2CC1C (stereo unspecified)	CHT inh -5.3 (no result: TAG inh)
Clc1cccc(-c2nnc(SC/C=C/c3ccccc3)n2Cc2ccco2)c1	CHT PAM 7.3 (no result: TAG inh)
c1ccc(CSC2=NNC(c3ccccn3)S2)cc1 (stereo unspecified)	TAG inh 67
CNC[C@H](Cc1ccccc1)NC[C@@H](Cc1cccc2ccccc12)NCCc1ccc(C)cc1	TAG inh 138, Kir21 block -10
Cc1cc(C(=O)NNS(=O)(=O)c2cccc(Cl)c2)nn1C(C)(C)C	none
CN(C)CC/C=C1/c2cc(F)ccc2Sc2ccc(Cl)cc21	Kir21 block -8.5
COc1cc(/C=N/Nc2nc(C)nc3c2cnn3-c2ccccc2)ccc1O	TAG inh 57 (no result: CHT PAM, CHT inh)
Cc1ccc(C)c(Cn2c(=O)n(C)c(=O)c3sccc32)c1	none (no result: TAG inh)
COc1cc2c(cc1OC)C(c1cc3ccccc3oc1=O)=NC(C)(C)C2	none (no result: TAG inh)
CCOC(=O)C1(Cc2ccccc2)CCN(Cc2cn[nH]c2-c2ccccc2)CC1	Kir21 block -4.8
C[C@H]1COc2c(N3CCN(C)CC3)c(F)cc3c(=O)c(C(=O)O)cn1c23	CHT PAM 8.9
CC(C)c1ccccc1OCC(=O)NC1CCCc2ccccc21 (stereo unspecified)	Kir21 block -7 (no result: TAG inh)
C=CCn1c(CSCc2ccc(Cl)cc2)nnc1SCC(=O)NCc1ccccc1	Kir21 block -4.8
COc1cc(CNCCO)cc(Br)c1OCc1ccccc1Cl	Kir21 block -13 (no result: TAG inh)
O=C(Nc1cccc(F)c1)Nc1nnc([C@@H]2O[C@H](CO)[C@@H](O)[C@H]2O)s1	none (no result: CHT PAM, CHT inh, Kir21 block)
Cc1cc(S(=O)(=O)N2CCN=C2c2ccccc2)ccc1F	Kir21 block -4.7 (no result: TAG inh)
CCOC(=O)c1c(NC(=O)CSc2nc3ccc(C)cc3[nH]2)sc2c1CC(C)(C)NC2(C)C	Kir21 block -4.8
CCOc1ccccc1NC(=O)CSc1nnc(Cc2ccc(OC)cc2)c(=O)n1N	none
COc1ccc(C2NC(=O)NC(C)=C2C(=O)OC2CCC(C)CC2)cc1 (stereo unspecified)	none (no result: TAG inh)
C=CCn1c(OCc2ccccc2)n[nH]c1=S	none (no result: TAG inh)
O=C(Cc1cn(Cc2cccc(Cl)c2)c2ccccc12)N1CCCC1	Kir21 block -5.2 (no result: TAG inh)
CCc1ccc(N(CC(=O)N2CCOCC2)S(C)(=O)=O)cc1	none
Cc1sc(NC(=O)CCC(=O)O)c(C#N)c1C	none
Cn1cc(SCC(=O)NCCc2ccccc2)c2ccccc21	none
CCC(=O)NC(=S)Nc1cccc(NC(=O)c2ccc(Cl)cc2Cl)c1	none (no result: TAG inh)
CCOC(=O)c1c(NC(=O)CSc2nnnn2-c2ccccc2)sc2c1CC(C)(C)NC2(C)C	none
CN(C)CCC(Oc1ccccc1OCc1ccccc1)c1ccccc1 (stereo unspecified)	Kir21 block -4.6
O=C(N/N=C/c1cc([N+](=O)[O-])ccc1O)c1cccc2cc[nH]c12	TAG inh 61
CC(=O)Nc1ccc(S(=O)(=O)N(C)CC(=O)OCC(=O)N(CC(C)C)C2CCS(=O)(=O)C2)cc1 (stereo unspecified)	none
COc1ccc(/C=C2\C(=N)N3N=C(CC(=O)N4CCCCC4)SC3=NC2=O)cc1	none (no result: TAG inh)
CN(C)CCCC1Sc2ccccc2Sc2ccccc21 (stereo unspecified)	Kir21 block -4.8
O=C(CCS(=O)(=O)c1ccc(Cl)cc1)N1CCCc2ccccc21	Kir21 block -4.8
COc1ccc(CCC(C)NCc2ccc(C(F)(F)F)cc2)cc1 (stereo unspecified)	none
CC(=O)Nc1cc(-c2ccc(N(C)C)cc2)cn2c(-c3ccc(F)cc3)cnc12	none (no result: CHT PAM, CHT inh, Kir21 block)
CCCCOCCCNc1ncnc2c1[nH]c1ccccc12	Kir21 block -9.6 (no result: TAG inh)
COc1cc(CN(C)CCc2ccccc2)ccc1OCc1ccccc1	Kir21 block -7.6 (no result: TAG inh)
CC(C)(C)c1cc(Br)c(O)c(N=Nc2ccc(S(=O)(=O)N3CCOCC3)cc2)c1	TAG inh 85
COc1ccc(CNC(C)CCc2ccccc2)cc1 (stereo unspecified)	Kir21 block -6.3 (no result: TAG inh)
Cc1ccc(-n2c(C)cc(/C=N/NC(=O)c3ccncc3)c2C)cc1	none (no result: TAG inh)
CCOC(=O)C1(CCc2ccccc2)CCN(Cc2cccc3nccnc23)CC1	CHT inh -12
CN(CC(=O)Nc1ccccc1Oc1ccccc1)Cc1ccccc1F	Kir21 block -5.1 (no result: TAG inh)
COc1cc(Cl)cc2c1Sc1ccccc1/C2=C/CCN(C)C	Kir21 block -13
C(=C\c1ccccc1)/CSc1nnc(-c2ccncc2)n1Cc1ccco1	Kir21 block -5.1

Screening results from PubChem.
